Compound activity deposited in PubChem BioAssay by National Center for Advancing Translational Sciences (NCATS).
An excerpt weighted towards active compounds, which were near 10% of everything screened.
FLuc inh: blocks purified firefly luciferase enzyme activity. P08659. purified P. pyralis luciferase, luminescence, biochemical. Potency, µM (doses to about 115 µM), usual class: inhibitors. 76,000 compounds, 2.5% hits. AID 1347043; further: nearly all actives have a fitted effect of over 65% in size
Target sequence (P08659 whole entry, looked up): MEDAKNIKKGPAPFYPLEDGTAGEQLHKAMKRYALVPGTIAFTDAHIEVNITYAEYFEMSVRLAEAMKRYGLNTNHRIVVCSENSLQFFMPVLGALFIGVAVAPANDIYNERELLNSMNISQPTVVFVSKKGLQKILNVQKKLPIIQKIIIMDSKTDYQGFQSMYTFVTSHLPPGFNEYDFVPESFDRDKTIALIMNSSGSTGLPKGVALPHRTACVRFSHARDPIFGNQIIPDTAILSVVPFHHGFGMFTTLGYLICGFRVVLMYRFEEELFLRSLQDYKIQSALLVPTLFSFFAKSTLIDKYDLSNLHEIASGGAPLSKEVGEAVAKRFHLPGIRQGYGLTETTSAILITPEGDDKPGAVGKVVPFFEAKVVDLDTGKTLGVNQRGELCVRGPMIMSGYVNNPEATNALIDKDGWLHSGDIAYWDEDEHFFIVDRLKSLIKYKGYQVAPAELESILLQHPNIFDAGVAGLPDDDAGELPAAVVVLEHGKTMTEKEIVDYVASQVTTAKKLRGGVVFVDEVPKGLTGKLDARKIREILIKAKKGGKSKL
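Inhibitors were tested against purified firefly luciferase in a biochemical, low-substrate format (both substrates at 10uM) and luminescence measured with a CCD imager.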
3T3 cytotox: cytotoxic compounds in NIH 3T3 cells. AID 1345082. Potency, µM (highest dose often 96.7 µM), for the others: at the highest dose activity change, negative = cytotoxicity, actives largely listed as inhibitors. NIH 3T3 viability, CellTiter-Glo ATP luminescence, 48-72 h. 94,000 compounds, 4.3% hits; further: nearly all actives have a fitted effect of over 55% in size
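NIH 3T3 cells at 400 cells/well received 23 nL of compound by pintool and were incubated 48 or 72 h at 37 °C. Viability was read as ATP-coupled CellTiter-Glo luminescence.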
HEK293 tox: HEK 293 cell cytotoxicity; HEK 293 viability, ATP luminescence (CellTiter-Glo), 48-72 h; 94,000 compounds, 6.6% hits; AID 1345083; Potency, µM (top dose mostly 115 µM), for inactives: at the top dose activity change, negative = cytotoxicity, hits mostly inhibitors; further: nearly all actives have a fitted effect of over 60% in size
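ATP-coupled CellTiter-Glo luminescence served as viability read-out, recorded 10 min after reagent addition at room temperature. HEK 293 cells, 250 cells/well, had been incubated with pintool-transferred compound for 48 or 72 hr at 37 degree Celsius.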
GPT2 inh: blocks human glutamate pyruvate transaminase 2 | Q8TD30 | 100,000 compounds, 0.25% hits | Potency, µM (titrated, usually from 57.7 µM), inactives show top-dose activity change, negative = inhibition, actives largely listed as inhibitors | AID 1671188 | Recombinant GPT2, coupled pyruvate oxidase/HRP Amplex Red fluorescence; further: nearly all actives have a fitted effect of over 60% in size
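Fluorescence read-out: pyruvate from GPT2 turnover coupled to pyruvate oxidase, HRP and Amplex Red (0.2mM ThPP, 0.2U/mL PO and HRP, 50uM Amplex final). Substrates 250uM a-KG, 2mM L-alanine; enzyme 10ng/uL; 30 min RT.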
NPR1 antag: antagonists of human natriuretic peptide receptor Npr1; HEK293 hNpr1 GloSensor cGMP, ANP-stimulated luminescence; Potency, µM (titrated, usually from 46.3 µM), for the others: top-dose activity change, negative = inhibition, usual class: inhibitors; P16066; 76,000 compounds, 1.6% hits; AID 1347048; calls by dose curve; further: nearly all actives have a fitted effect of over 60% in size
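HEK293 cells stably expressing human Npr1 and cGMP GloSensor pGS-40F, loaded 2 h with 2% GloSensor reagent, given compound 30 min at room temperature. Luminescence read before and 20 min after 0.1 nM hNppA.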
Starred values were filed as active, the others as inactive; i = inactive; ? = inconclusive; . = not tested or not shown; ! = not active in a repeat; [ ] = remark or other dose. Unless noted, the call rests on the fitted dose curve; in most records, active means well fitted curve in the direction sought with a large enough effect; inconclusive means small, poorly fitted or top-dose-only effect, or another doubt; inactive means no such curve, though single readings can be large; an effect the other way counts as inactive or inconclusive. On the % scale 0 is the no-effect control and ±100 the full control effect; potency means the concentration at half of the fitted maximal effect.

SMILES	FLuc inh	3T3 cytotox	HEK293 tox	GPT2 inh	NPR1 antag
CCn1cc(-c2cc3c(cn2)CN(Cc2cccnc2)CCN3)cn1	63µM*	2%[138 µM]	?	3%[88.5 µM]	2%[70.6 µM]
CCCc1ncncc1C(=O)N1CCCC(CCc2ccc(F)cc2)C1 (centres undefined)	i	?	?	i	1%
Cn1cccc1CN1CCC(N2C(=O)C(OCC3CC3)C23CCCCC3)CC1 (centres undefined)	i	?	45µM*	-1%	-15%
Cc1ccc(-c2ccccc2CN2CCN(C(=O)Nc3ccccc3)CC2)cc1Cl	.	?	32µM*	-4%	.
COc1ccc(C(=O)N2CCCn3nc(C)c(-c4ccccc4-c4ccccc4)c32)cn1	i	?	?	-10%[88.5 µM]	-18%[70.6 µM]
O=C1NC2(CCN(Cc3ccsc3)C2)COc2ccccc21 (centres undefined)	i	40µM*	?	4%[88.5 µM]	4%[70.6 µM]
COc1ccc(-c2ccc3ncc(Nc4cccc(F)c4)n3n2)cn1	?	?	63µM*	?	-16%[70.6 µM]
COc1cc(NC(=O)C2CN(S(=O)(=O)C3CC3)CC23CCCCC3)cc(OC)c1 (centres undefined)	i	?	?	-9%	-15%
CC(C)C[C@@H]1N[C@H](C(=O)NCc2ccc(C(F)(F)F)cc2)Cc2c[nH]c3cccc1c23	i	28µM*	32µM*	-9%[88.5 µM]	-7%[70.6 µM]
O=C1COCC2(CN(c3ccccc3)C2)CN1c1ccc(OC(F)(F)F)cc1	i	89µM*	89µM*	i	-11%[70.6 µM]
Cn1ccnc1C(=O)N1CCC(N2C(=O)C3(CCCCC3)C2c2ccncc2)CC1 (centres undefined)	i	-4%	i	i	2%
CCn1ccc(C(=O)N2c3ccccc3CC2c2nc(C(C)C)no2)n1 (centres undefined)	40µM*	-16%	?	-10%	-12%
O=C(NCCCc1ccccc1)c1nc2sccn2c1-c1ccc(C(F)(F)F)cc1	.	?	?	2%	.
Cn1cnc(CN2CCNc3cc(Nc4ccccc4)ncc3C2)c1	i	?	?	2%[88.5 µM]	10%[70.6 µM]
O=C1c2cnc(-c3ccncc3)nc2OCCN1c1ccccc1	?	-23%[138 µM]	?	-18%[88.5 µM]	-5%[70.6 µM]
O=C(NCCc1cnc[nH]1)c1ccc(-c2ncc3cnc(-c4cccc(F)c4)cn23)cc1	i	50µM*	89µM*	-5%[88.5 µM]	2%[70.6 µM]
Clc1cc(NCC2CCCCC2)n2nccc2n1	i	?	?	i	-20%[70.6 µM]
Cc1cc(C)cc(-c2ccc(CN3CCCC3C(=O)Nc3ccccc3Cl)cc2)c1 (centres undefined)	.	-18%	-15%	i	.
O=C(NC1CCCCCC1)C1CCCCN1Cc1ccc(-c2ccsc2)cc1 (centres undefined)	.	-34%	?	5%	.
O=C(Nc1cccc(C(F)(F)F)c1)N[C@H]1CO[C@H]2[C@@H]1OC[C@@H]2n1nnnc1Oc1ccc(-n2ccnc2)cc1	i	22µM*	32µM*	2%	?
O=C(NCc1ccc(F)cc1)C1CCN(Cc2ccccc2-c2ccccc2F)CC1	.	32µM*	32µM*	.	.
Cc1ccc(CC(=O)N2CCc3cn(C)c4cccc(c34)C2)cc1	i	?	79µM*	i	3%
COc1ccc(-c2cc(C[C@@H]3CC[C@H](O)[C@@H](CNC(=O)NCc4ccccc4)O3)no2)cc1	i	?	?	-4%	-18%
O=C(NCc1ccc(F)c(F)c1)c1ccc2nnc(-c3ccoc3)n2c1	.	?	-13%	i	.
COc1nc(-c2ccc(OC)c3ncccc23)ncc1F	i	?	-16%	i[11.5 µM]	4%
SMILES	FLuc inh	3T3 cytotox	HEK293 tox	GPT2 inh	NPR1 antag
CN(C)S(=O)(=O)N1CCC(CCc2nc(C3CCOCC3)no2)CC1	.	-30%	?	i	.
CCCc1ccc(S(=O)(=O)N2CCC3(CC2)[C@H](C(=O)OCC)[C@@H](OC)C(=O)N3C)cc1	.	-24%	?	.	.
CCCc1nnc(C[C@@H]2C[C@@H](C(C)C)[C@H](CN3CCC(O)CC3)C=C2C)o1	i	-1%[174 µM]	4%[172 µM]	i	3%[70.6 µM]
COc1ccc(NC(=O)N[C@@H]2C=C[C@@H](c3c(C)nn(-c4ccccn4)c3C)C2)cc1	?	112µM*	71µM*	2%[88.5 µM]	-19%[70.6 µM]
N#Cc1ccccc1S(=O)(=O)N[C@H]1CO[C@H]2[C@@H]1OC[C@H]2OC(=O)Nc1ccc(Oc2ccccc2)cc1	40µM*	?	?	1%	11µM*
Cc1ccc(C(=O)N2CCc3onc(-c4cccc5ccccc45)c3C2)cc1	i	?	40µM*	-8%	-4%
O=C(NC1CCCC1)N1CCN(C(=O)c2nc3cccnc3n(C3CCCC3)c2=O)CC1	.	?	-5%	1%	.
COc1ccc(-n2cc(CN3CCC(O)CC3)c(-c3cccc(F)c3)n2)cc1	40µM*	79µM*	?	-24%	-1%
COc1ccc(-c2cc(-c3cccnc3)c3cncn3c2)cc1OC	i	35µM*	?	-13%[88.5 µM]	0%[70.6 µM]
Cc1cccc(N2Cc3c(ncnc3N3CCC(c4ccccc4)CC3)N(C)CC2=O)c1	.	?	?	i	.
CC1=C[C@@H](CNC(=O)c2ccncc2)[C@H](C(C)C)C[C@H]1Cc1nnc(-c2ccncc2)o1	i	?	79µM*	i	?
O=C(C1CCCCN1Cc1ccc(-c2cccs2)cc1)N1CCN(Cc2ccccc2)CC1 (centres undefined)	.	32µM*	?	-2%	.
Cc1noc(-c2ccc(OC(F)(F)F)cc2)c1C(=O)NCCCc1ccccc1	i	?	71µM*	i	2%
O=C(c1cccc(C(F)(F)F)c1)N1CCN(CCn2nc3n(c2=O)CCCC3)CC1	.	-20%	-14%	.	.
O=C(N[C@H]1C[C@@H]2C(=O)N[C@H]3CCN(C(=O)C4CCCC4)[C@@H]3C(=O)N2C1)c1ccc(F)c(Cl)c1	i	2%	-9%	0%	7%
COc1cccc(-c2cnc3[nH]cc(CC(N)=O)c3c2)c1	89µM*	71µM*	-19%[230 µM]	i	-19%[70.6 µM]
c1ccc(CCCN2CC[C@H](c3nc4ccccc4[nH]3)C2)cc1	?	?	?	i	-21%[70.6 µM]
Cn1ccnc1CN1CCCC12CCN(c1ccc(C(F)(F)F)cn1)CC2	i	?	50µM*	3%	-24%
CCCNC(=O)N1CCCC(c2nc(CCOc3ccc(F)cc3)no2)C1 (centres undefined)	.	?	?	3%	.
C=CCn1cc2c3c(cccc31)[C@H](CC(C)C)N[C@H](C(=O)NCc1ccccc1OC)C2	i	25µM*	40µM*	-17%[88.5 µM]	-5%[70.6 µM]
Cc1noc(C)c1[S+](=O)([O-])N1CCCC(C(=O)N2CCC(c3nc4ccncc4[nH]3)C2)C1 (centres undefined)	.	-13%	-15%	i	.
CCOc1ccccc1C(=O)N1CCN(c2cc(-c3cccs3)[nH]n2)CC1	i	?	40µM*	-12%	-23%
O=C(NCC1CCCCC1)c1nc2sccn2c1-c1ccccc1	.	28µM*	?	i	.
